According to the supplement of paper PMC7724964:

T1: WDR74 1-387 WD40 (domain begin residue: 1, domain end residue: 387), Q6RFH5
T1 chain: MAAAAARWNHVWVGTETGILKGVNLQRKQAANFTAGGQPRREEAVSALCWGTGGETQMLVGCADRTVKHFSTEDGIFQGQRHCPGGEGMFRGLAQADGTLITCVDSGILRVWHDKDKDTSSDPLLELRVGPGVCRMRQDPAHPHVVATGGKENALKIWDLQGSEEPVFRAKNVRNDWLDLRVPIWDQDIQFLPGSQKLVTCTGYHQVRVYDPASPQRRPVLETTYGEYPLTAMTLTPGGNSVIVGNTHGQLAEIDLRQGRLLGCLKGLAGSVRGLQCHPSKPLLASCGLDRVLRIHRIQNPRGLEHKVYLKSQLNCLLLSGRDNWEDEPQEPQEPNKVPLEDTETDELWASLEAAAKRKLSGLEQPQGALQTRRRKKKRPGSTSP

T2: YWHAB 1-246 14-3-3 (domain begin residue: 1, domain end residue: 246), P31946
T2 chain: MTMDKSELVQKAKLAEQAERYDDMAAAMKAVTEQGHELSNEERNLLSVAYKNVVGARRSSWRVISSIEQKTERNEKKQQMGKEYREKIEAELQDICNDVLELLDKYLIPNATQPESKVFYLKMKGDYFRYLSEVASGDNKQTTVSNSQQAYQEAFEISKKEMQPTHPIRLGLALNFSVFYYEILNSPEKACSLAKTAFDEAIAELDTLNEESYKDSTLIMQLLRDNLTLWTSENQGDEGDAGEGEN

T3: YWHAZ 1-245 14-3-3 (domain begin residue: 1, domain end residue: 245), P63104
T3 chain: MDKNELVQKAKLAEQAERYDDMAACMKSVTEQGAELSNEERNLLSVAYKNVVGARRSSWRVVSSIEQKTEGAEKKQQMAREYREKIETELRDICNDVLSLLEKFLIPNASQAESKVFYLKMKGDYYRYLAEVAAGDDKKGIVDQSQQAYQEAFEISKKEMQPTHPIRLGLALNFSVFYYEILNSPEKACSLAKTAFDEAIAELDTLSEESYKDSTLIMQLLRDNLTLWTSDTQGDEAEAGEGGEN

T4: YWHAE 1-255 14-3-3 (domain begin residue: 1, domain end residue: 255), P62258
T4 chain: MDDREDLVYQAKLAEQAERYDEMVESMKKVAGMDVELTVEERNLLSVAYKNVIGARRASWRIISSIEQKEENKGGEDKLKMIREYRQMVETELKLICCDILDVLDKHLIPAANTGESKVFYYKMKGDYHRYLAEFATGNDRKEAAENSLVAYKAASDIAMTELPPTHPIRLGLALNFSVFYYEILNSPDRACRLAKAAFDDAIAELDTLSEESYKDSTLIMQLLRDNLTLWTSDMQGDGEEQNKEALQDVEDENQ

T5: YWHAG 1-247 14-3-3 (domain begin residue: 1, domain end residue: 247), P61981
T5 chain: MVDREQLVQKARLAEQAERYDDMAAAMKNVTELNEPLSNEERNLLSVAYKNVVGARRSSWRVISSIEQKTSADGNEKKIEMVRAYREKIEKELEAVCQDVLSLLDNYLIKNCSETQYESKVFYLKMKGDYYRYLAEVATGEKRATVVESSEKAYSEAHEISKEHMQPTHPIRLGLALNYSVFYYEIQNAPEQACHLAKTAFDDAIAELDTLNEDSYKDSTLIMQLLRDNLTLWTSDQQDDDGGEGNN

T6: YWHAH 2-246 14-3-3 (domain begin residue: 2, domain end residue: 246), Q04917
T6 chain: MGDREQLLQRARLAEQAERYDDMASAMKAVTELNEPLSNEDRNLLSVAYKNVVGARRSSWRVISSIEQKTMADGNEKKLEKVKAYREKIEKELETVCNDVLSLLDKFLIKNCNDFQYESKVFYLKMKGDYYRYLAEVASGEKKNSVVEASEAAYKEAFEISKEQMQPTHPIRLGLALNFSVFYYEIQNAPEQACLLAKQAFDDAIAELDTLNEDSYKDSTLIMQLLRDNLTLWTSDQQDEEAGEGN

T7: ZGPAT 120-268 zf-CCCH+TUDOR (domain begin residue: 120, domain end residue: 268), Q8N5A5
T7 chain: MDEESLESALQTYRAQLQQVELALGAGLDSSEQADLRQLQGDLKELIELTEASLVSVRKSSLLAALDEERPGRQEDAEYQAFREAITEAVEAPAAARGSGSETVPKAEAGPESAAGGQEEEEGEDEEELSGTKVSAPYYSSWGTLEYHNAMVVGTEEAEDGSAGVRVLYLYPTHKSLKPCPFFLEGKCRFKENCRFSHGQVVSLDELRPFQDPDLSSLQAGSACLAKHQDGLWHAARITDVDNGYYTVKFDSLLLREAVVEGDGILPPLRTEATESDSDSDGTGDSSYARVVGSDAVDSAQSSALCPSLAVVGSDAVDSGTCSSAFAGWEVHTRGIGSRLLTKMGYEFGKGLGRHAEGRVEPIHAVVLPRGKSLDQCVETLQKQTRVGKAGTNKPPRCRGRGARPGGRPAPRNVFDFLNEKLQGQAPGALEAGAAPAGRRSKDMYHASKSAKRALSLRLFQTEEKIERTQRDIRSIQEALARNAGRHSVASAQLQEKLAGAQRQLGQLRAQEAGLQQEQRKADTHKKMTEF


Target: T1, WDR74 1-387 WD40 (domain begin residue: …
Assay: phage ELISA signal ratio (GST-PRM binding over GST background); higher = stronger binding of peptide-phage to the PRM
Summary of the method: (§1)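 Approximately 48 individual clones from selection rounds 4 and 5 were tested by phage ELISA, and those scoring positive were sequenced. They came from five rounds of selecting an M13 phage library of randomized, cysteine-free, glycine-flanked hexadecapeptides on the gene-8 major coat protein against human peptide recognition domains fused to the C-terminus of glutathione S-transferase (GST) in 96-well plates. Each figure in the table is the ELISA signal on the GST-domain fusion relative to the signal on GST alone.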

First: DMWAMWHEWVEQEPQD
Second: WHWPELQDLMSIGMDE
The “phage ELISA signal ratio” value of the first is lower: 2.88 for the first, 2.99 for the second.

Compared with WEAIWDDMLTVQMPMA, DWFSSIIEAERQPVAD is higher in “phage ELISA signal ratio” value: 5 for the first, 5.4 for the second.

Going from PALSDVWDSIPLEFAW to FDSYWEAAFDQLQMAE, the “phage ELISA signal ratio” value rises from 6.43 to 7.17.

Going from DFMSDMFLQQLDTVGL to DMWSQWEEWNAVMPWE, the “phage ELISA signal ratio” value rises from 7.8 to 9.73.

Target: T2, YWHAB 1-246 14-3-3 (domain begin …
Assay: as above
Summary of the method: as §1

Going from HKMEPWYTDWHADFLM to VVFSDYWVDWHVEYMG, the “phage ELISA signal ratio” value rises from 9.61 to 11.9.

First: QNIEFVWWHKEWLENQ
Second: VWPMPQTWAEWQDLLA
The “phage ELISA signal ratio” value of the first is lower: 15.1 for the first, 17.7 for the second.

Compared with RPAWMDSATWLMIQEW, HPPWWEPWHVEFLLQD is higher in “phage ELISA signal ratio” value: 22 for the first, 22.7 for the second.

Target: T3, YWHAZ 1-245 14-3-3 (domain begin …
Assay: as above
Summary of the method: as §1

Compared with QNIEFVWWHKEWLENQ, EHPHYWTPWHVDYMLR is lower in “phage ELISA signal ratio” value: 6.38 for the first, 4.41 for the second.

First: VKSYYTTWHVQWLMDW
Second: MPEYWVDWHMEYVQEM
The “phage ELISA signal ratio” value of the first is lower: 6.31 for the first, 28.1 for the second.

Target: T4, YWHAE 1-255 14-3-3 (domain begin …
Assay: as above
Summary of the method: as §1

Compared with YMQNLDTQWMLWLQGP, EWSVWDHVPRDWQTVG is higher in “phage ELISA signal ratio” value: 9.78 for the first, 17.7 for the second.

Target: T5, YWHAG 1-247 14-3-3 (domain begin …
Assay: as above
Summary of the method: as §1

Going from PSPQPWWTDWHAEWVN to HQQGDDWVIAEIPPFR, the “phage ELISA signal ratio” value rises from 16.1 to 19.8.

PQSLQEAMVVWQTWSG was tested, and the “phage ELISA signal ratio” value was 21.6.

Target: T6, YWHAH 2-246 14-3-3 (domain begin …
Assay: as above
Summary of the method: as §1

Going from MDWLDLAGQESLFPLW to GDVSNLSEAMELWRSW, the “phage ELISA signal ratio” value rises from 17.1 to 17.6.

Going from GLHQLDWLDLADIYPK to SLEWLDLAQWTDPHQR, the “phage ELISA signal ratio” value rises from 18.7 to 19.8.

Compared with LEWLDLAQWHGGENSR, VEYLDLANFDPMAGKW is higher in “phage ELISA signal ratio” value: 21 for the first, 26.2 for the second.

Target: T7, ZGPAT 120-268 zf-CCCH+TUDOR (domain …
Assay: as above
Summary of the method: as §1

First: EPHMLYDMWREWVTAD
Second: DYMSQLWDHMSVDIYP
The “phage ELISA signal ratio” value of the first is lower: 3.14 for the first, 5.82 for the second.

First: SQAMDLNAGWPWDIVM
Second: DYMSTLFDSIPTHVST
The “phage ELISA signal ratio” value of the first is lower: 8.17 for the first, 8.28 for the second.
